Measurements taken from PubChem BioAssay AID1159580 (chemical genetic matrix, 2015).
Among all 5,500 compounds or so, about 2,000 (36%) were called active. About 18% were inconclusive and are not listed. No stated cut-off is given here; in the data, active means normalized growth mostly below about 0.91 (no sharp cut-off); inconclusive means no clear call, values can overlap the other calls; inactive means mostly above about 0.92. The list shows a part of the results.

Test: chemical genetic growth profiling, strain panel (AID 1159580);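 further: tested at 20 µM; growth read once vehicle control cultures reached saturation at 30 °C; 1 = growth at the plate median or of vehicle wells; lower values mean less growth of the strain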
Conditions: S. cerevisiae deletion strains, growth OD

Measured: normalized growth

CC(Cc1cccc(C(F)(F)F)c1)NCCOC(=O)c1ccccc1 (stereo unspecified)
inactive: locus YJR075W, strain HOC1, hits give low values 0.886 | locus YKL009W, strain mrt4, hits give low values 0.974 | locus YKL068W, hits give low values 1.01 | locus YKL085W, strain MDH1 (second series), hits give low values 0.998 | locus YKL085W, strain MDH1, hits give low values 0.998 | locus YKL160W, strain elf1, hits give low values 0.946 | locus YKL190W, strain CNB1, hits give low values 0.982 | locus YKR001C, strain vps1, hits give low values 1.03 | locus YKR026C, strain gcn3, hits give low values 0.987 | locus YKR091W, strain srl3, hits give low values 1 | locus YLL001W, strain dnm1, hits give low values 0.935 | locus YLL026W, hits give low values 0.933 | locus YLL041C, strain sdh2, hits give low values 0.993 | locus YLR027C, strain aat2, hits give low values 0.93 | locus YLR039C, strain RIC1, hits give low values 1.02 | locus YLR058C, strain SHM2, hits give low values 0.967 | locus YLR102C, strain apc9, hits give low values 1.02 | locus YLR113W, strain HOG1, hits give low values 1 | locus YLR221C, strain rsa3, hits give low values 0.956 | locus YLR258W, strain gsy2, hits give low values 0.974 | locus YLR262C, strain YPT6, hits give low values 1.01 | locus YLR268W, strain sec22, hits give low values 0.992 | locus YLR320W, strain mms22, hits give low values 0.913 | locus YLR330W, strain CHS5, hits give low values 0.991 | locus YLR357W, strain rsc2, hits give low values 0.987 | locus YLR370C, strain arc18, hits give low values 0.931 | locus YLR371W, strain rom2, hits give low values 1.02 | locus YLR384C, strain iki3, hits give low values 0.988 | locus YLR418C, strain cdc73, hits give low values 0.978 | locus YML016C, strain PPZ1, hits give low values 0.989 | locus YML032C, strain rad52, hits give low values 0.941 | locus YML120C, strain ndi1, hits give low values 0.953 | locus YML124C, strain tub3, hits give low values 1.02 | locus YMR058W, strain fet3, hits give low values 0.905 | locus YMR078C, strain ctf18, hits give low values 1.02 | locus YMR125W, strain sto1, hits give low values 0.97 | locus YMR129W, hits give low values 0.985 | locus YMR205C, strain PFK2, hits give low values 0.961 | locus YMR223W, strain ubp8, hits give low values 0.947 | locus YMR231W, strain pep5, hits give low values 1 | locus YMR263W, strain SAP30, hits give low values 0.962 | locus YMR307W, strain GAS1, hits give low values 0.955 | locus YNL067W, strain RPL9B, hits give low values 0.923
active: locus YLR262C, strain YPT6 (second series), hits give low values 0.785 | locus YLR342W, strain FKS1 (second series), hits give low values 0.745 | locus YLR342W, strain FKS1, hits give low values 0.88
